Experiment [1] is described as follows: anti-His antibody binders, primary screen, artefact control for SMM control protein annotation, biochemical, small-molecule microarray, 635 nm fluorescence (AID 1128).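 Also: score merges feature fluorescence with signal-to-noise for each printed compound spot.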 The settings on record: anti-His Alexa647 antibody binding, higher = more signal.
The test system of experiment [2] is Human papillomavirus type 1a E7 protein (residues 1-88). Description: HPV1a E7 small-molecule binders, primary screen, biochemical, small-molecule microarray, residues 1-88, 635 nm (AID 1129). To be noted: small-molecule microarray binding, fluorescence 635 nm; higher = more signal.
Experiment [3] addresses Focal adhesion kinase 1 (Homo sapiens) (UniProt Q05397). Put plainly: small-molecule microarray binders of FAK, primary screen, biochemical, 635/667 nm fluorescence, BSA, DTT (AID 1130).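 Also: composite of spot emission at 667 nm and signal to noise over triplicate slides.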 The settings on record: PTK2 binding, 635 nm fluorescence, higher = more signal.
Experiment [4] deals with Fibrinogen (Alexa647-labelled). Description: fibrinogen binders on compound microarrays, profiling panel, artefact control for SMM control-protein annotation, biochemical, small-molecule microarray, 635/667 nm fluorescence (AID 1131).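 Also: z-score merges 667 nm fluorescence with per-spot signal-to-noise over triplicate slides.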 To be noted: fibrinogen-A647 binding fluorescence, higher = more signal.
Experiment [5] addresses Follistatin (Homo sapiens) (UniProt P19883). Description: follistatin binders on small-molecule microarrays, primary screen, biochemical, small-molecule microarray, 635/667 nm fluorescence (AID 1132). The settings on record: FST binding, 635 nm fluorescence, higher = more signal.
The target in experiment [6] is Fibroblast growth factor 2 (Homo sapiens) (UniProt P09038). Put plainly: FGF2 binders on small-molecule microarrays, primary screen, biochemical, small-molecule microarray, 635/667 nm fluorescence (AID 1133). To be noted: small-molecule microarray binding, FGF2, fluorescence 635/667; higher = more signal.
Sequence of Fibroblast growth factor 2 (Homo sapiens) (P09038 whole entry, looked up): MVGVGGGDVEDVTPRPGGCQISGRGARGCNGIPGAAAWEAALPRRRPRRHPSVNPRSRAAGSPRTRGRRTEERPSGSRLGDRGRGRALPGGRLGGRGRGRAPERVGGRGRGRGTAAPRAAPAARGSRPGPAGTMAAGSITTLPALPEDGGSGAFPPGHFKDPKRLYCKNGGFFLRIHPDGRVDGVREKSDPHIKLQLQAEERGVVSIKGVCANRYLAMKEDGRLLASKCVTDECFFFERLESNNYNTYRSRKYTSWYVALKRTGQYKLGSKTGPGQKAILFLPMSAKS
Experiment [7] is described as follows: mitochondrial membrane potential change in A549 cells, profiling panel, cell-based, JC-1 fluorescence, basal, 24 h, 100 nL (AID 1138).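 Also: A549 lung adenocarcinoma cells under basal conditions with no added stimulus; test concentration not given here.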 To be noted: higher = more signal.
A further experiment deals with Lefty1. Put plainly: Lefty1 binders on small-molecule microarrays, primary screen, biochemical, small-molecule microarray, 635/667 nm fluorescence (AID 1139). To be noted: small-molecule microarray binding, fluorescence 635/667; higher = more signal.
In experiment [8] the test system is wheat germ agglutinin (Triticum aestivum), Alexa647-labelled. Put plainly: wheat germ agglutinin binders on compound microarrays, profiling panel, artefact control for SMM control-protein annotation, biochemical, small-molecule microarray, 635/667 nm fluorescence (AID 1140).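 Also: score merges 667 nm feature emission with signal to noise over triplicate slides.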 To be noted: WGA-A647 binding, 635 nm fluorescence, higher = more signal.
In experiment [9] the target is Luciferin 4-monooxygenase (Photinus pyralis) (UniProt P08659). Put plainly: firefly luciferase enzyme inhibitors, primary screen, biochemical, luminescence, purified enzyme, 2006 set (AID 1141).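 Also: cell-free assay with purified firefly luciferase at 100 ng per well in PBS; test concentration not given here.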 To be noted: SteadyGlo luminescence, 30 min, higher = more signal, called active from +8 up or from −8 down.
Sequence of Luciferin 4-monooxygenase (Photinus pyralis) (P08659 whole entry, looked up): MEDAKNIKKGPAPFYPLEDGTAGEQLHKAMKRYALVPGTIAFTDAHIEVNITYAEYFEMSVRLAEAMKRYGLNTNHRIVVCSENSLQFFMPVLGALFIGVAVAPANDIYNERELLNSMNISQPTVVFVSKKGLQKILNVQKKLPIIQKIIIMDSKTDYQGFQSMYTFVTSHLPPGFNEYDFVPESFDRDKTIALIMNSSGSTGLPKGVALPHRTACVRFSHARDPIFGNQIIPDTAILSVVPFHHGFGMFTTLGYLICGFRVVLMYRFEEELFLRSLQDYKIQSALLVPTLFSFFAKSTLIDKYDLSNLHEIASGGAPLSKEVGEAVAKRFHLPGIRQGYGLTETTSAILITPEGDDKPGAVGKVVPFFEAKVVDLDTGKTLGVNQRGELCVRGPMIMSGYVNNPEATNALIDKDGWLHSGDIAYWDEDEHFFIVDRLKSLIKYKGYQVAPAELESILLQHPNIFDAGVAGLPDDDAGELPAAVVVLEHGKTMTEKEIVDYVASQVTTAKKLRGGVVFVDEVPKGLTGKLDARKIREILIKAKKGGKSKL

Structures are written as SMILES. Calls of active or inactive are those of the source.

Sequence of Follistatin (Homo sapiens) (P19883 whole entry, looked up): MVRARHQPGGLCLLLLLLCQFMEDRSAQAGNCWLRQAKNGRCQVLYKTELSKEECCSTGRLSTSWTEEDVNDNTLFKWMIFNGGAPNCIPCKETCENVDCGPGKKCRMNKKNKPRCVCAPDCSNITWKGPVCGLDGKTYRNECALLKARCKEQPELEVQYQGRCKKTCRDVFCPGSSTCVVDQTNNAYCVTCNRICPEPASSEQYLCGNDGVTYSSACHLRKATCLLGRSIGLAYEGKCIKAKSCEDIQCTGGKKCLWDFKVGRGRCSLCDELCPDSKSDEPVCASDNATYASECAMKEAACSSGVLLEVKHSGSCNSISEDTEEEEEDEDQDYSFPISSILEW
Sequence of Focal adhesion kinase 1 (Homo sapiens) (Q05397 whole entry, looked up): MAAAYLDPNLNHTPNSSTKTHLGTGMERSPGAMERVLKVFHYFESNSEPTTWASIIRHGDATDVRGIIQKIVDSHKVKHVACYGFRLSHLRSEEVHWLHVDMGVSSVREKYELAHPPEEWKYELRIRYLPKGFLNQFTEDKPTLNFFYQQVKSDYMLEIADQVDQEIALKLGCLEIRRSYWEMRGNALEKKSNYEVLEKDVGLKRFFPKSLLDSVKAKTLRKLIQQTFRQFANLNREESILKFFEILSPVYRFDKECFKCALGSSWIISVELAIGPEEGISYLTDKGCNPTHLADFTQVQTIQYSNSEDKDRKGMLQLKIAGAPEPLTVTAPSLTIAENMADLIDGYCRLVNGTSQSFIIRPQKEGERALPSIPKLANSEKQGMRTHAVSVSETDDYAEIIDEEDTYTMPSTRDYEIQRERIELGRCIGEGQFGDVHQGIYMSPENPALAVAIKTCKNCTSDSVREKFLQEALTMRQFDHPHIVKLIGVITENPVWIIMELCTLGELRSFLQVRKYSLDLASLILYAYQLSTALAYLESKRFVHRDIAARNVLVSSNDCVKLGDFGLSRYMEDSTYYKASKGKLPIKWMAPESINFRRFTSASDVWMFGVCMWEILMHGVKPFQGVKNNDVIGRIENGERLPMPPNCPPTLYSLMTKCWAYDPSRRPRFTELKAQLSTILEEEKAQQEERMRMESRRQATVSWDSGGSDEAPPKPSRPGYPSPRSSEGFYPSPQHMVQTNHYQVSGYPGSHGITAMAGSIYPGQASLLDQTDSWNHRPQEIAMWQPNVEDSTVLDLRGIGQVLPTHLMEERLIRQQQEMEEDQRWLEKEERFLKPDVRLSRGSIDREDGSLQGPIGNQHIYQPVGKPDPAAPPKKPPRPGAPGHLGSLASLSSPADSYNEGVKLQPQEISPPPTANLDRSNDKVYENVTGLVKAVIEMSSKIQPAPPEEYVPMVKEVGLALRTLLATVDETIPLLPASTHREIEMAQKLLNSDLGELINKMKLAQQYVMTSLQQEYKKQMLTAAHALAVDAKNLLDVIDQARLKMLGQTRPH

On to `CC(C)=C1C(=O)C(c2ccccc2)=C2CN3C(=O)N(CCc4ccccc4)C(=O)[C@]3(C)[C@H]21`, for which the composite z-score in experiment [1] is -0.0854; in experiment [2] it was 0.871; in [3], 0.701; in experiment [4], 0.679; in [5], 0.21; in experiment [6], -0.648. The composite z-score in the experiment with Lefty1 is -0.455; in [8] it was 0.673. In addition, the z-score in [7] was 1.77; in experiment [9], 0.0775 (inactive).
Consider `CCOC(=O)C1=C[C@@H](C(C)(C)C)N(S(=O)(=O)c2ccc(C)cc2)[C@H]1c1ccc(C#N)cc1`, for which the composite z-score in experiment [1] turned out to be 1.16; in experiment [2], 1.23; in experiment [3], 0.637; in [4] it was 0.996; in experiment [5] it was 0.599; in experiment [6], 0.0014. For the same compound, the results for the composite z-score (in the experiment on Lefty1; in experiment [8]) were 0.307 and 1.08, respectively. The z-score in experiment [7] is 1.53; in experiment [9], 1.82 (inactive).
With `CCCN1C(=O)[C@@]2(c3ccc([N+](=O)[O-])cc3)CC(=O)N(CC34CC5CC(CC(C5)C3)C4)[C@@H]2c2ccc(CO)cc21`, the composite z-score is -0.0371 in experiment [1]; -1.01 in experiment [2]; 0.195 in experiment [3]; -0.171 in experiment [4]; 1.23 in experiment [5]; 1.12 in experiment [6]. Also, the composite z-score was -0.0689 in the experiment on Lefty1 and -0.0176 in [8]. Also, the z-score was -0.284 in experiment [7] and -0.366 (inactive) in experiment [9].
As for `CC(C)C[C@@H]1NC(=O)[C@@]23C(=O)N[C@@H](Cc4ccccc4)C2[C@H](C)[C@@]2(C)O[C@H]2C3/C=C/C/C=C\CNC(=O)CNC1=O` (stereo not given in full), the composite z-score is 0.256 in experiment [1]; 0.088 in experiment [2]; -0.0353 in experiment [3]; 0.177 in experiment [4]; 0.929 in experiment [5]; 0.766 in experiment [6]. Besides, the values for the composite z-score (with Lefty1; in experiment [8]) were 0.938 and 0.375, respectively. The figures for the z-score in experiment [7] and in experiment [9] were -0.0173 and -0.321 (inactive), respectively.
As to `CN(C)CCCNC(=O)[C@@H]1c2ccccc2C(=O)N(Cc2ccccc2C(F)(F)F)[C@H]1c1ccc(CO)cc1`, the composite z-score was -1.51 in experiment [1]; 0.197 in experiment [2]; -0.142 in experiment [3]; -0.126 in [4]; 0.0865 in experiment [5]; -0.361 in experiment [6]. Further, the composite z-score in the experiment on Lefty1 was -0.913; in [8], 0.1. In addition, the z-score was 2.89 in [7] and -1.13 (inactive) in experiment [9].
As for `C=CCC(OC(C)=O)[C@@H]1[C@@H](N(Cc2cc3ccccc3o2)C(=O)Cc2ccc(OC)cc2)c2cc(OCCCO)ccc2N1C(=O)c1ccc2ccccc2n1` (stereo not given in full), the composite z-score in experiment [1] is 0.264; in experiment [2], -0.314; in experiment [3] it was 0.138; in [4] it was 0.301; in experiment [5] it was 0.654; in [6], 0.0376. The composite z-score was 0.0249 with Lefty1 and -0.0063 in experiment [8]. The results for the z-score in [7] and in [9] were -0.194 and -0.219 (inactive), respectively.
`CCCCCCc1nc(-c2ccc(-c3ccc(Cl)c(Cl)c3)o2)cc2c1[Si](C(C)C)(C(C)C)OC2`: the composite z-score is -0.265 in experiment [1]; -0.819 in [2]; -0.0104 in experiment [3]; -1.85 in experiment [4]; -0.577 in experiment [5]; -0.985 in experiment [6]. For the same compound, the composite z-score was -0.468 with Lefty1 and 0.105 in experiment [8]. The z-score in experiment [7] is -0.413; in experiment [9], -5.02 (inactive).
For `[N-]=[N+]=Nc1ccccc1[C@H]1OC(c2ccc(OCCCO)cc2)=N[C@@]1(Cc1ccccc1)C(=O)NCC(O)CO` (stereo not given in full), the composite z-score is 1.67 in [1]; 1.21 in experiment [2]; 0.0145 in experiment [3]; 0.959 in [4]; 1.06 in experiment [5]; -0.551 in [6]. Moreover, the composite z-score with Lefty1 is -0.498; in [8] it was 0.966. Moreover, the z-score is 0.586 in experiment [7] and -5.02 (inactive) in experiment [9].
With `CN(C)CCCCNC(=O)[C@H]1C[C@H]2C(=O)NCC(=O)N2[C@H]1c1ccc(O)cc1`, the composite z-score in experiment [1] is 0.489; in experiment [2], -0.791; in experiment [3] it was -0.424; in experiment [4], -0.473; in [5], 0.481; in [6], 0.304. Besides, the composite z-score with Lefty1 amounted to 0.057; in [8], 1.08. Besides, the z-score in experiment [7] is -0.124; in experiment [9], 0.836 (inactive).
On to `COC(=O)C(CC#Cc1ccc2c(c1)[C@]1(C(=O)N2)[C@H](c2ccccc2OCCO)N2[C@H](c3ccccc3)[C@H](c3ccccc3)OC(=O)[C@H]2[C@@H]1C(=O)N1CCc2cc(OC)c(OC)cc2C1)C(=O)OC`, for which the composite z-score in experiment [1] was determined as 1.3; in experiment [2], 1.21; in experiment [3], 0.317; in experiment [4] it was 0.601; in [5], 1.32; in experiment [6], 0.667. The composite z-score in the experiment on Lefty1 was 0.896; in experiment [8], 0.28. Also, the z-score in [7] is -0.668; in [9], -0.242 (inactive).
For the compound `CC(C)(C)OC(=O)CC[C@]1(C(=O)NCC(O)CO)N=C(c2ccc(OCCCO)cc2)O[C@H]1c1ccccc1N=[N+]=[N-]` (stereo not given in full), the composite z-score in experiment [1] came out at 2.42; in experiment [2], 1.01; in [3] it was 0.696; in [4] it was 0.953; in experiment [5], 1.38; in [6] it was 0.581. Also, the composite z-score with Lefty1 was -0.41; in experiment [8], 1.3. Moreover, the z-score is 0.739 in experiment [7] and -8.87 (active) in [9].
As for `O=C(NC1CC1)[C@@H]1c2ccccc2C(=O)N(CC23CC4CC(CC(C4)C2)C3)[C@H]1c1ccc(CO)cc1`, the composite z-score in [1] is 1.17; in [2], 1.12; in [3], 0.476; in [4], 0.919; in experiment [5] it was 1.44; in experiment [6] it was 1.28. The composite z-score amounted to 1.33 in the experiment with Lefty1 and 0.33 in experiment [8]. The z-score in experiment [7] was 0.0467; in [9], 0.7 (inactive).
As to `CCOC(=O)c1cn(C[C@H](Cc2ccccc2)NC(=O)N[C@H](CO)CCc2oc(C(C)=O)c(C(=O)OC)c2C(=O)OC)nn1`, the composite z-score is 0.0033 in experiment [1]; 1.18 in experiment [2]; 0.123 in experiment [3]; 0.812 in experiment [4]; 1.31 in experiment [5]; 1.66 in experiment [6]. In addition, the composite z-score amounted to 1.59 with Lefty1 and 0.493 in experiment [8]. Also, the z-score is -0.391 in experiment [7] and 0.783 (inactive) in experiment [9].
Take `COc1ccc(C(=O)Nc2cccc(CN3C(=O)[C@]4(O[C@H](CC(=O)N5Cc6ccccc6C[C@H]5CO)[C@@H]([Si](C)(C)c5ccc(OC)cc5)[C@@H]4C)c4ccccc43)c2)cc1`: the composite z-score amounted to 1.17 in experiment [1]; 0.481 in [2]; 0.343 in experiment [3]; 0.368 in [4]; 1.39 in [5]; 1.7 in experiment [6]. Besides, the composite z-score in the experiment on Lefty1 is 1.59; in [8], -0.0276. Moreover, the z-score is -0.806 in [7] and 0.429 (inactive) in experiment [9].
